The values below come from PubChem BioAssay (NCATS).

A short description of assay [1]: Validation screen for small molecules that induce DNA re-replication in SW480 colon adenocarcinoma cells (AID 504364). Note: 0% is about no effect. In outline:
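SW480 cells seeded at 250 per well were exposed to compound or DMSO for 48 hr at 37 C, 5% CO2, then stained with Hoechst for 40 min. DNA content per nucleus was imaged (405 nm ex, 500-530 nm em).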

For assay [2], the target named is Peptidyl-prolyl cis-trans isomerase NIMA-interacting 1 (Homo sapiens) (UniProt Q13526). Put plainly: qHTS Validation Assay to Find Inhibitors of Pin1 (AID 504536; active = well fitted inhibition curve with a large enough effect in the polarisation, with a control signal flat, not every such curve was filed as active; the % refers to the polarisation;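 note: 0% = full Pin1 enzyme wells and -100% = no-enzyme wells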). The procedure, abridged: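 Fluorescence polarization competition: compounds (titration) displace HiFluor-488-labeled Pin1-1b peptide from Pin1 (0.3 uM final) in pH 7.5 HEPES buffer with DTT, 10 min at room temperature; %Activity normalized to no-enzyme wells, curves fitted.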
Chain of Peptidyl-prolyl cis-trans isomerase NIMA-interacting 1 (Homo sapiens) (Q13526 whole entry, looked up): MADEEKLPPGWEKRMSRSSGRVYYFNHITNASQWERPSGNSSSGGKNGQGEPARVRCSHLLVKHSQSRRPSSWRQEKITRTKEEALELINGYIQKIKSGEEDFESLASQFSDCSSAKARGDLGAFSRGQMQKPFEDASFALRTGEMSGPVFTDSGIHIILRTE
For orientation: In qHTS, concentration-response curves come from the screen itself.

Assay [3] addresses Phosphoglycerate kinase, glycosomal (Trypanosoma brucei brucei) (UniProt P07378). Nature of the assay: qHTS Validation Assay to Find Inhibitors of Phosphoglycerate Kinase (AID 504547). Note: potency is the fitted concentration of half-maximal effect. The procedure, abridged:
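Substrate/PGK mix plus compound; reaction started with GAPDH (100nM final) to form 1,3-BPG; 60 min RT; Kinase-Glo Plus 10 min; luminescence. TEA 100mM pH 7.6, MgCl2 5mM, Tween-20 0.01%.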

Assay [4] deals with phosphoglycerate mutase (Leishmania major) (UniProt Q4Q090). Put plainly: qHTS Validation Assay to Find Inhibitors of Phosphoglycerate Mutase (AID 504548).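 Note: end-point luminescence from Kinase-GloPlus after the PGAM reaction; series mostly up to about 58 µM; % is set by controls: 0 for no effect and ±100 for the full control effect.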 Particulars: Potency: inhibition qHTS. The procedure, abridged:
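Inhibition of L. major PGAM was assessed by Kinase-GloPlus luminescence following a 45-minute room-temperature reaction with enzyme at 1.25nM final.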

Assay [5] concerns the target Ubiquitin carboxyl-terminal hydrolase 1 (Homo sapiens) (UniProt O94782). Put plainly: Inhibitors of USP1/UAF1: Pilot qHTS (AID 504865).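 Note: rhodamine fluorescence freed from ubiquitin-rhodamine substrate followed over time; top concentration of the series differs between compounds; % is set by controls: 0 for no effect and ±100 for the full control effect; nearly all actives have a fitted effect of over 35% in size.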 The procedure, abridged: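 1nM USP1/UAF1 + cpd, 15 min RT; start w/ Ub-Rho 150nM final; kinetic FL 480/540 nm, 6 reads q60 s. Buffer 50mM HEPES pH 7.8, 0.5mM EDTA, 1mM TCEP, 0.01% Tween-20, 0.1 mg/ml BSA.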
The nature of assay [6]: qHTS for Inhibitors of ATXN expression: Validation of Cytotoxic Assay (AID 588349). Note: % is set by controls: 0 for no effect and ±100 for the full control effect. In outline:
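HEK293 cells were dosed with titrated compounds for 72 hr at 37 degrees C. Viability was read by CellTiter Glo luminescence, with intracellular ATP as the marker of cell survival.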

The nature of assay [7]: qHTS for Inhibitors of ATXN expression: Validation (AID 588378). Note: nearly all actives have a fitted effect of over 75% in size. Note: potency is the fitted concentration of half-maximal effect. In outline:
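Cells: HEK293-ATXN2-FFLuc, phenol-red free DMEM, 2 h attachment. Compound pin-transfer, 24 h, 37 degrees C, 5% CO2. CellTiter-Fluor 30 min, Ex405/Em525; Bright-Glo 5 min, luminescence 2 s exposure.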

A short description of assay [8]: Inducers of the Endoplasmic Reticulum Stress Response (ERSR) in human glioma: Validation (AID 504836). Note: 0% is about no effect. In outline: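 Stably transfected U87-MG human glioma cells carrying a GRP78-based luminescent sensor were seeded at 1000 cells/well, pin-dosed with compounds and incubated 16 h. Luciferase reagent was then added, and end-point luminescence was read after 10 min at room temperature.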

For assay [9], the target named is DNA dC->dU-editing enzyme APOBEC-3G (Homo sapiens) (UniProt Q9HC16). Nature of the assay: qHTS for inhibitors of Vif-A3G interactions: Validation (AID 588379). Note: 0% is about no effect. The procedure, abridged:
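HeLa cells stably expressing Vif and A3G-eYFP, 700 cells/well, incubated overnight at 37 deg C, then exposed to compound overnight at 37 deg C. Inhibition of Vif-mediated degradation read as increased yellow fluorescence (Ex 488/Em 500-530) by laser-scanning cytometry.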

Assay [10] deals with Peroxisome proliferator-activated receptor gamma (Homo sapiens) (UniProt P37231). Nature of the assay: qHTS assay for small molecule agonists of peroxisome proliferator-activated receptor gamma signaling (AID 588536; active = well fitted curve in the direction sought with a large enough effect in the signal ratio, with a control signal flat, not every such curve was filed as active; the % refers to the signal ratio;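 note: 0% = DMSO basal wells and 100% = rosiglitazone at 2 µM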). The procedure, abridged: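 HEK293 UAS-bla reporter line, 1% charcoal/dextran FBS; titration, 16 h, 37 C; CCF4 loading 2 h RT; fluorescence 460/530 nm. Normalized to rosiglitazone 2 uM = 100%, DMSO = 0%.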
Chain of Peroxisome proliferator-activated receptor gamma (Homo sapiens) (P37231 whole entry, looked up): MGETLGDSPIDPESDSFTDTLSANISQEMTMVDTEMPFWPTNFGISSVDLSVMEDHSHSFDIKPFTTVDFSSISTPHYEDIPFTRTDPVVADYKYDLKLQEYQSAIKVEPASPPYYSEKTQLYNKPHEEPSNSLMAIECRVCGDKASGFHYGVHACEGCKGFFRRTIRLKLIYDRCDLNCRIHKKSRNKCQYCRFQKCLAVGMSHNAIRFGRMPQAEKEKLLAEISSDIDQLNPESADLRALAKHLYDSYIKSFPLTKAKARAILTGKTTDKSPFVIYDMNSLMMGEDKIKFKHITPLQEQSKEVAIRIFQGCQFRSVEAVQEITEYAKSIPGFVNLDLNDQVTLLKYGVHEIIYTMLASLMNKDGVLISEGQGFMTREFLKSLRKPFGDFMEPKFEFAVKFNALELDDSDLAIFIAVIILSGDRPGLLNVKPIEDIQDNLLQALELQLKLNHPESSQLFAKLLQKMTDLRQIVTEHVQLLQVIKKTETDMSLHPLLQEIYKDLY

The target in assay [11] is Estrogen receptor (Homo sapiens) (UniProt P03372). Nature of the assay: qHTS assay for small molecule agonists of estrogen receptor alpha signaling (AID 588514; calls by dose curve;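 note: 0% = vehicle only and 100% = reference agonist; nearly all actives have a fitted effect of over 70% in size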). In outline: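 ER-alpha-UAS-bla GripTite HEK 293 cells in medium with 2% charcoal/dextran-treated FBS were treated with compound titrations at 37 C for 18 hrs; beta-lactamase reporter read by CCF4 fluorescence after 2 hrs at RT.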
Chain of Estrogen receptor (Homo sapiens) (P03372 whole entry, looked up): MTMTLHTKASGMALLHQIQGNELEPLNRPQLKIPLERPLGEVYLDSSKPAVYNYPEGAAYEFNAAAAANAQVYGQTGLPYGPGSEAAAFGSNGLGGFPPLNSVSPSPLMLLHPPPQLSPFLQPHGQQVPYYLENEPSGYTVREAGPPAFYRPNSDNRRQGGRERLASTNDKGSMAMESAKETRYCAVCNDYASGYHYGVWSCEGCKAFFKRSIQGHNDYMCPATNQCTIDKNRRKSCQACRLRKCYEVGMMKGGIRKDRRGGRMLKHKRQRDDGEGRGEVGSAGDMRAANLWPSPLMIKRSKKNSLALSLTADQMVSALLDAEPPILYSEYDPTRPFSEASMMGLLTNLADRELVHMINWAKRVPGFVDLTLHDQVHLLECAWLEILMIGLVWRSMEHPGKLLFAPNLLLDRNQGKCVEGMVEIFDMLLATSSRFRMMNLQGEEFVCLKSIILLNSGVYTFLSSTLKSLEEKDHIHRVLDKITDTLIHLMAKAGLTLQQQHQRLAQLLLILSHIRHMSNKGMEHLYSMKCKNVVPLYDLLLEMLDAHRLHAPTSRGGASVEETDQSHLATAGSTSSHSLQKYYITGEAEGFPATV

For assay [12], the target named is Bile acid receptor (Homo sapiens) (UniProt Q96RI1). Put plainly: qHTS assay for small molecule antagonists of farnesoid X receptor signaling (AID 588526; calls by dose curve; note: % is set by controls: 0 for no effect and ±100 for the full control effect). In outline:
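Concentration-response titrations were fitted to the Hill equation for half-maximal inhibition and maximal response, with data normalised to 50 uM chenodeoxycholic acid and DMSO control wells. Cells: FXR-UAS-bla HEK293T, dialyzed FBS.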

For assay [13] the target is unchanged. Nature of the assay: qHTS assay for small molecule agonists of farnesoid X receptor signaling (AID 588527; calls by dose curve;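 note: series mostly up to about 77 µM; 0% = vehicle basal and 100% = reference agonist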). Particulars: HEK293T FXR-UAS-bla, beta-lactamase ratio, 16 h; active compounds read high. In outline:
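Quantitative HTS used FXR-UAS-bla HEK293T cells with 16 h compound incubation at 37 C. EC50 values came from concentration-response curves normalized to chenodeoxycholic acid.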

In assay [14] the target is Glucocorticoid receptor (Homo sapiens) (UniProt P04150). Nature of the assay: qHTS assay for small molecule agonists of glucocorticoid receptor signaling (AID 588532; active = well fitted curve in the direction sought with a large enough effect in the signal ratio, with a control signal flat; the % refers to the signal ratio;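 note: 100% = dexamethasone at 0.1 µM and 0% = DMSO only wells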). Particulars: HeLa MMTV-bla, beta-lactamase ratio, agonist, 18 h; active compounds read high; percent of dexamethasone control, DMSO zero. The procedure, abridged:
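Stimulation of a glucocorticoid response element-driven beta-lactamase gene was measured in HeLa cells. Responses were scaled between DMSO basal and 0.1 uM dexamethasone, then fitted for half-maximal stimulation.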

Unmarked numbers belong to inactive results. Inconclusive results are not listed. Calls of active or inactive are those of the source. Unless noted, calls come from the whole dose curve; as a rule, active = well fitted curve in the direction sought with a large enough effect; inconclusive = small, poorly fitted or top-dose-only effect, or another doubt; inactive = no such curve, though single readings can be large; an effect the other way counts as inactive or inconclusive.

Chain of phosphoglycerate mutase (Leishmania major) (Q4Q090 1-553): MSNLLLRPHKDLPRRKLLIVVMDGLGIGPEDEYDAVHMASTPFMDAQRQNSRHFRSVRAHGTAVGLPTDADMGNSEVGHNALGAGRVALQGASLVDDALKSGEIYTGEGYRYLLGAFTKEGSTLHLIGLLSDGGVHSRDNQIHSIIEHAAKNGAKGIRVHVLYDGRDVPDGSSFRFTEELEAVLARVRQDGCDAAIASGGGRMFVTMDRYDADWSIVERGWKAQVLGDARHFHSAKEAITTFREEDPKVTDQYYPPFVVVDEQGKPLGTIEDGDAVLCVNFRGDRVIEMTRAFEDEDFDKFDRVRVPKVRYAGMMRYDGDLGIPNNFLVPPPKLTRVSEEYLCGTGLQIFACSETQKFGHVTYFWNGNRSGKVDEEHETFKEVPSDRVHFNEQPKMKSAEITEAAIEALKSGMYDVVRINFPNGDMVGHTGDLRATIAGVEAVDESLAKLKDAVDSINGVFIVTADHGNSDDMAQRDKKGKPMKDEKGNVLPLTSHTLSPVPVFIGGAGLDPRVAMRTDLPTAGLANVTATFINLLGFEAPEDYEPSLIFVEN
Chain of Ubiquitin carboxyl-terminal hydrolase 1 (Homo sapiens) (O94782 whole entry, looked up): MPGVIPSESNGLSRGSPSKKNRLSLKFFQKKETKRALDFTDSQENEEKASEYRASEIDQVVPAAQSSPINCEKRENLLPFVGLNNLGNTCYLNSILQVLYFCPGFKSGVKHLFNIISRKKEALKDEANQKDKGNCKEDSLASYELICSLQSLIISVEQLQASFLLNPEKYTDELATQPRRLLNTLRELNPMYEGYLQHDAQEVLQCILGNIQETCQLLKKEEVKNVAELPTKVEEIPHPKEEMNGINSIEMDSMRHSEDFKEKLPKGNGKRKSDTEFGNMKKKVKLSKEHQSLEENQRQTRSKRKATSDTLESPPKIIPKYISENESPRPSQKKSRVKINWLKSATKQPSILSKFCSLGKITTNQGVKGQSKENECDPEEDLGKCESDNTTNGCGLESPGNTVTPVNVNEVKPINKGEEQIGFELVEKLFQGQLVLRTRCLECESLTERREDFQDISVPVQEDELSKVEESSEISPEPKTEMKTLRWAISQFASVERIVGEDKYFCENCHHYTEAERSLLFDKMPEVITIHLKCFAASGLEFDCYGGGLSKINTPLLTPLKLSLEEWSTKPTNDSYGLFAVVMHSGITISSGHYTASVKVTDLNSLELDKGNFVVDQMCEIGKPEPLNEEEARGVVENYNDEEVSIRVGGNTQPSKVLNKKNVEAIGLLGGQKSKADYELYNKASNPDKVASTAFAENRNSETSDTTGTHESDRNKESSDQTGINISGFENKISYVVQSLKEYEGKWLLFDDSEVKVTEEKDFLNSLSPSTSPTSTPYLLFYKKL
Chain of Phosphoglycerate kinase, glycosomal (Trypanosoma brucei brucei) (P07378 whole entry, looked up): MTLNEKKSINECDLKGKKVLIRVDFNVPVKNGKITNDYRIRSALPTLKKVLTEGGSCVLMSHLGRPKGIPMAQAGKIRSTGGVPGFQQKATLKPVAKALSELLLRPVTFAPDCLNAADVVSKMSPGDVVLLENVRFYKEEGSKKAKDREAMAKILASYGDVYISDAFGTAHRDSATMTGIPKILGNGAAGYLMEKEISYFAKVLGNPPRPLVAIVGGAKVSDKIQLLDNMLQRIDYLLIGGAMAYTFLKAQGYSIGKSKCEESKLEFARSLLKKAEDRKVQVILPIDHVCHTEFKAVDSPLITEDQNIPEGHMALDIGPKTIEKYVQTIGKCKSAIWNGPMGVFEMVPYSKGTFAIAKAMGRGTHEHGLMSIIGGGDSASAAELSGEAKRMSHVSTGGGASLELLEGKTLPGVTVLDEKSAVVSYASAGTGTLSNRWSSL
Chain of DNA dC->dU-editing enzyme APOBEC-3G (Homo sapiens) (Q9HC16 whole entry, looked up): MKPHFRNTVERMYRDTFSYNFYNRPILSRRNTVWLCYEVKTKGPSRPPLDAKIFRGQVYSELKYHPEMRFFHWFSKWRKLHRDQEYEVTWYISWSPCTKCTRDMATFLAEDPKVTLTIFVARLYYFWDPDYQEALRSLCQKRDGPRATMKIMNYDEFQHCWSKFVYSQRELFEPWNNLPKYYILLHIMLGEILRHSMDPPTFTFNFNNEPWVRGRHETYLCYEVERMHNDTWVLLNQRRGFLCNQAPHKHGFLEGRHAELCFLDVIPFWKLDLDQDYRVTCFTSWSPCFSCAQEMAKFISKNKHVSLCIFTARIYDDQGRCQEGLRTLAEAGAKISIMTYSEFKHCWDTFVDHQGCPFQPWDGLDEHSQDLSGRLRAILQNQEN
Chain of Bile acid receptor (Homo sapiens) (Q96RI1 whole entry, looked up): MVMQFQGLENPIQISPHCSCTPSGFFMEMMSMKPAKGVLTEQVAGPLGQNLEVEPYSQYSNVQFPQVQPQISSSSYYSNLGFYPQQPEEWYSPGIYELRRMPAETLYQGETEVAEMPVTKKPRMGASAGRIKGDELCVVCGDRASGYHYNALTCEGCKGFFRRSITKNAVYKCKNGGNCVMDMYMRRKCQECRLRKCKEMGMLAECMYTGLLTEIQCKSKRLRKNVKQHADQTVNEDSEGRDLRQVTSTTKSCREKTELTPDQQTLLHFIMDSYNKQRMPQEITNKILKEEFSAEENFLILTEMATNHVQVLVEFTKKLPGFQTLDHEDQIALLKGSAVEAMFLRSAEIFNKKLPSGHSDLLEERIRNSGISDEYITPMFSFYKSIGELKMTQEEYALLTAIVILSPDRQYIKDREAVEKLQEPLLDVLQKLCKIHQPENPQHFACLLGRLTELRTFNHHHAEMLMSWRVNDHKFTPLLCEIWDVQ
Chain of Glucocorticoid receptor (Homo sapiens) (P04150 whole entry, looked up): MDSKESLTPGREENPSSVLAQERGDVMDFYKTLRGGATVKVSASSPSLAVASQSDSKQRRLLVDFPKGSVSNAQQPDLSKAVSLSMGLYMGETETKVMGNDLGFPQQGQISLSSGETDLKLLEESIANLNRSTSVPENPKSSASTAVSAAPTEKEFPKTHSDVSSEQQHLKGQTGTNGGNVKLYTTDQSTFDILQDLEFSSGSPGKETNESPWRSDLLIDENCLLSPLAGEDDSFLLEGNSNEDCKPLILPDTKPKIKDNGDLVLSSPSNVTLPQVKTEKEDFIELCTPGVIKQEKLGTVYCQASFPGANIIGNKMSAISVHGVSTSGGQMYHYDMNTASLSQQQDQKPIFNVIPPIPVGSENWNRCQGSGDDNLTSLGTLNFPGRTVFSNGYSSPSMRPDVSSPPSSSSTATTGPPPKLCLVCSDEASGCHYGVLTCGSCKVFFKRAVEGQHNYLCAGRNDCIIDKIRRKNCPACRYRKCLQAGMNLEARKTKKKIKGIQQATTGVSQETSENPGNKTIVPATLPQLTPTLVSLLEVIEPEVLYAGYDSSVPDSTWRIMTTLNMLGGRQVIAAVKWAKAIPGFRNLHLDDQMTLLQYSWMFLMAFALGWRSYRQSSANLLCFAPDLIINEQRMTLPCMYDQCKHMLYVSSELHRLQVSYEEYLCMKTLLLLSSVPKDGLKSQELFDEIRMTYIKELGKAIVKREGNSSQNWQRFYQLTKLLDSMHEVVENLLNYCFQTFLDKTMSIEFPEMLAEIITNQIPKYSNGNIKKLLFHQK

As to `Nc1ccc(CCN2CCN(c3cccc(C(F)(F)F)c3)CC2)cc1`, the Potency result in [1], in [2], in assay [3], in assay [4], in assay [5] and in [6] was “inactive” each time.

Take `NCC(O)c1cc(O)c(O)cc1F` (centres undefined): the Potency result in [1], in [2], in assay [4], in [5], in assay [6] and in [7] was “inactive” throughout. In [3], the Potency was 21.3 µM (active).

Turning to `Cc1sc2ccccc2c1CC1=NCCN1`, the Potency entry in assay [1], in assay [2], in assay [3], in assay [5] and in [6] was “inactive” throughout.

Regarding `COc1ccc2[nH]c3c(c2c1)CCNC3`, the Potency entry in assay [1], in [2], in [4], in assay [5] and in [6] was “inactive” each time.

Turning to `CN(N=O)c1cc(O)ccc1O`, the Potency result in assay [1], in assay [2], in assay [4] and in assay [5] was “inactive” throughout. Moreover, in assay [8], the call was inactive. Moreover, the Potency in assay [7] was 28.2 µM (active).

As to `Cc1o[nH]c(=O)c1CC(N)C(=O)O` (centres undefined), the Potency result in assay [1], in assay [2], in [3], in assay [4], in [5] and in assay [6] was “inactive” throughout. In addition, the Potency result in [7] was “inactive”.

For the compound `CCOC(=O)c1ncn2c1[C@@H]1CCCN1C(=O)c1cc(OC)ccc1-2`, the Potency entry in [1], in assay [2], in assay [3], in assay [4], in [5] and in assay [6] was “inactive” throughout. In addition, the Potency entry in assay [7] was “inactive”.

`NC(=O)COc1c(F)cc(SCCNS(=O)(=O)c2ccccc2)cc1F`: the Potency result in [1], in assay [2], in assay [4], in [5] and in assay [7] was “inactive” in each case. Further, the compound was called inactive in assay [8].

As to `C[N+](C)(C)CC#CCN1CCCC1=O`, the Potency entry in assay [1], in [2], in [4], in assay [5], in assay [6] and in [7] was “inactive” in each case. The result in [8] and in [9] was inactive.

For `COc1ccc(CNC(=O)/C=C/c2ccc3[nH]cc(CCN(C)C)c3c2)cc1`, the Potency result in [1], in assay [2], in assay [4], in assay [5] and in [6] was “inactive” in each case. In addition, the call in assay [8] was inactive.

For the compound `CO[C@H]1CC=C2CCN3CCC4=C(CC(=O)OC4)[C@]23C1`, the Potency entry in assay [1], in [2], in assay [4], in assay [5], in assay [6] and in assay [7] was “inactive” throughout. The outcome in assay [8] was inactive.

In the case of `Cc1[nH]c2ccc(O)cc2c1CCN`, the Potency result in assay [1], in [2], in assay [3], in assay [4], in assay [5] and in assay [6] was “inactive” throughout. Besides, the Potency result in [7] is “inactive”. The compound was called inactive in assay [9].

For the compound `C[N+]1(C)CCOC(O)(c2ccc(-c3ccc(C4(O)C[N+](C)(C)CCO4)cc3)cc2)C1` (centres undefined), the Potency result in [1], in assay [2], in [4], in [5], in assay [6] and in [7] was “inactive” each time. In assay [8], the compound was classed as inactive.

On to `C[N+]1(C)CCN(c2ccccc2)CC1`, for which the Potency result in assay [1], in assay [2], in [3], in assay [4], in [5] and in [7] was “inactive” throughout.

Take `c1ccc2cc(CC3=NCCN3)ccc2c1`: the Potency result in assay [1], in assay [2], in assay [3], in assay [4], in assay [5] and in [6] was “inactive” each time. Besides, the Potency result in [7] is “inactive”.

Consider `Clc1ccc(N2CC3CCC(C2)N3)nn1`, for which the Potency result in assay [1], in assay [2], in [4], in assay [5], in assay [6] and in [7] was “inactive” throughout.

As for `NCCc1ccc(S(=O)(=O)F)cc1`, the Potency result in assay [1], in [2], in assay [4], in assay [5], in [6] and in [7] was “inactive” in each case. Also, the compound was classed as inactive in assay [8].

As for `CCCN(CCC)[C@H]1CCc2c(F)ccc(O)c2C1`, the Potency result in assay [1], in [2], in assay [3], in assay [4], in assay [5] and in [6] was “inactive” each time. The Potency result in [7] is “inactive”.

Regarding `O=[N+]([O-])c1ccc2nc(N3CCNCC3)ccc2c1`, the Potency result in assay [1], in assay [2], in assay [4] and in assay [5] was “inactive” throughout. For the same compound, the compound was classed as inactive in assay [8].

With `CN1CCC(c2c[nH]c3ccc(O)cc23)CC1`, the Potency result in assay [1], in assay [2], in [4], in assay [5], in [6] and in assay [7] was “inactive” in each case. The outcome in [8] and in assay [9] was inactive.

Consider `OC1CCCCC1N1CCC(c2ccccc2)CC1` (centres undefined), for which the Potency result in assay [1], in assay [2], in assay [4], in assay [5], in [6] and in assay [7] was “inactive” each time.

Take `CN1C2CCC1CC(OC(c1ccccc1)c1ccc(Cl)cc1)C2` (centres undefined): the Potency result in assay [1] and in assay [5] was “inactive” in each case.

Regarding `C=CCN1C[C@@H](C)N([C@H](c2ccc(C(=O)N(CC)CC)cc2)c2cccc(OC)c2)C[C@@H]1C`, the Potency result in [1], in assay [3], in assay [4], in [5], in assay [6] and in assay [7] was “inactive” throughout. In addition, in [8], the compound was called inactive.

As for `CC(C)CC(NP(=O)(O)O[C@@H]1O[C@@H](C)[C@H](O)[C@@H](O)[C@H]1O)C(=O)NC(Cc1c[nH]c2ccccc12)C(=O)O` (some centres undefined), the Potency result in [1] is “inactive”. For the same compound, the compound was classed as inactive in assay [8].

Turning to `c1ccc2c(c1)[I+]c1ccccc1-2`, the Potency result in assay [2], in assay [3], in assay [4] and in assay [5] was “inactive” in each case. Besides, the compound was called inactive in assay [9].

Turning to `O=C1C=CC(=O)C=C1`, the Potency entry in assay [1], in [2], in [5], in assay [6] and in [7] was “inactive” in each case. Moreover, the result in assay [8] and in assay [10] was inactive.

For the compound `CCN1C[C@@]2(COC)C3[C@@H](OC)C4[C@@H]1C3([C@@H]1C[C@]3(O)[C@H](OC(=O)c5ccccc5)[C@@H]1[C@]4(OC(C)=O)[C@@H](O)[C@@H]3OC)[C@H](OC)C[C@H]2O`, the Potency result in assay [2], in assay [3], in assay [4], in assay [5], in [6] and in assay [7] was “inactive” in each case. Also, the outcome in assay [8] was inactive.

On to `O=C(O)c1cc[c]([Hg][Cl])cc1`, for which the Potency entry in assay [1], in assay [2], in assay [11] and in [12] was “inactive” throughout. Further, the outcome in assay [8] was inactive. Also, the activation in assay [13] was 1.46%; in assay [14] it was 5.77%.
